Assay outcomes as filed in PubChem.
An excerpt weighted towards active compounds, which were near 2.3% of everything screened.
CHO-K1 Ca antag: nonselective inhibitor or artifact in parental CHO-K1 cells; 0.6% of 360,000 active; AID 602250; ATP-induced calcium, Fluo-8 fluorescence; inhibition, % at 3 µM;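 active means inhibition above a per-plate cutoff, the plate's mean sample inhibition plus 3 SD, cut at about 24% in these data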
CHRM1 antagonist: human CHRM1 antagonism; CHO-K1 hM1, Fluo-8 calcium fluorescence, ACh EC80 antagonist; inhibition, % at 3 µM; 1.3% of 360,000 active;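 active means percent inhibition above its own plate's cutoff, namely the mean of that plate's compound wells plus 3 SD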;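 further: peak over basal fluorescence ratio during 140 s after agonist addition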
Target sequence (P11229 whole entry, looked up): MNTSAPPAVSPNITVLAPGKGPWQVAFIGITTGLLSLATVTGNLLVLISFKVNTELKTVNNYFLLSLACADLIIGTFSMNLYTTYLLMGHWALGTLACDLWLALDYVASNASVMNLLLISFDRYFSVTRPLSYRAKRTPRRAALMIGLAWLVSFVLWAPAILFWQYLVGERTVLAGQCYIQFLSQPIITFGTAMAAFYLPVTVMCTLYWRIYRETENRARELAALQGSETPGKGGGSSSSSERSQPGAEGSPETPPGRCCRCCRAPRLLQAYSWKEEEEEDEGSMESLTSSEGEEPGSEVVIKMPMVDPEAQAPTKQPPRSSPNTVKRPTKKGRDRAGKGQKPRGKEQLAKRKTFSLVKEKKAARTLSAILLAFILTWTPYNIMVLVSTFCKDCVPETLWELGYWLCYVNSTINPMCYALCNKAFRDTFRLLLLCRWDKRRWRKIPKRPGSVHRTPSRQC
M1 ag parental: nonselective activator or artifact in parental CHO-K1 cells; AID 602248; activation, % at 3 µM; 0.48% of 360,000 active; Fluo-8 calcium fluorescence; scaled to maximal ATP response, vehicle zero; in the data active means activation above about 15%;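 further: untransfected CHO-K1 host cells lacking M1 receptor as counterscreen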
M1 PAM: human CHRM1 positive allosteric modulation. activation, % at 3 µM. CHO-K1 hM1, Fluo-8 calcium fluorescence, ACh EC20; 0% = ACh EC20, 100% = maximal ACh. 0.088% of 360,000 active; in the data active means activation above about 19%, passing the limit was not always enough
CHRM1 agonist: activates human CHRM1 receptor | CHO-K1 hM1, Fluo-8 calcium fluorescence, agonist mode; 0% DMSO, 100% acetylcholine EC100 | AID 588814 | activation, % at 3 µM | 0.33% of 360,000 active | P11229;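 active means activation above the run's mean compound activation plus 3 SD, cut at about 16% in these data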;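 further: peak over basal fluorescence ratio within a 140 s kinetic read after compound addition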
CHO-K1 Ca PAM: M1 PAM counterscreen hit in parental CHO-K1 cells; AID 602247; activation, % at 3 µM; ATP EC20, Fluo-8 calcium fluorescence; 0% at ATP EC20, 100% at ATP max; 0.02% of 360,000 active;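 active means activation above the run cutoff, the mean activation of all test compounds plus 3 SD, cut at about 40% in these data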;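 further: peak over basal fluorescence ratio in a 140 s read after ATP addition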
Of the large screens only hits and unclear results are named; the others gave an inactive call.

Cc1ccccc1C(=O)Nc1cccc(C(=O)Nc2ccccc2C(=O)O)c1	CHO-K1 Ca antag 26
COc1ccc(-c2ccc(-c3nc4ccc(C)cn4c3NC3CCCCC3)cc2OC)cc1	none
O=C(CN1C(=O)NC2(CCCC2)C1=O)OCc1cccc(Br)c1	none
O=C(Nc1ccc(Br)c(C(F)(F)F)c1)c1ccccc1	none
CC(C)(C)OC(=O)NCCCCCc1cn([C@@H](CO)C(=O)NCCCCCCCCCCC(=O)N2CCN(C(=O)OC(C)(C)C)CC2)nn1	CHRM1 antagonist 74, M1 ag parental 18
CCC(=O)NC(=S)NNC(=O)c1ccc(OC)cc1	none
CC(Oc1cc2oc(=O)c3c(c2cc1Cl)CCC3)C(=O)NCc1ccccn1 (stereo not given)	none
O=C(NNc1ccnc2cc(Cl)ccc12)C1CCCCC1	CHRM1 antagonist 32
CC(C)c1ccc(/C=C(\NC(=O)c2ccccc2)C(=O)NCCCn2ccnc2)cc1	none
CCOC(=O)c1cnc2ccc(OCC)cc2c1N1CCN(c2ccccc2OC)CC1	CHRM1 antagonist 34
O=C(c1ccccc1)c1ccc(O)cc1O	M1 ag parental 16.3
Cc1ccc(OCC(=O)Nc2cccc(S(=O)(=O)N3CCCC3)c2)cc1C	none
O=C(NCc1csc2ccccc12)Nc1cc(Cl)cc(Cl)c1	CHRM1 antagonist 33
CC(C)Oc1ccc(Cn2c(-c3ccco3)n[nH]c2=S)cc1	CHRM1 antagonist 29.3
CCCOc1cccc(C(=O)N/N=C/c2coc3ccccc3c2=O)c1	CHRM1 antagonist 29.6
CCNC(=O)C1(c2ccccc2)CCCC1	none
CSc1ccc(CN2CCc3c([nH]c4ccccc34)C2)cc1	M1 ag parental 15
COc1ccc(NC(=O)N2CCC(C(=O)c3ccc(F)cc3)CC2)cc1	none
c1ccc(CC2CCCNC2)cc1 (stereo not given)	CHRM1 agonist 22
CC(OC(=O)c1cccc(O)c1)C(=O)N(C)Cc1ccccc1 (stereo not given)	none
Cc1nc2ccccc2nc1OCC(=O)Nc1cc(C(F)(F)F)ccc1N1CCOCC1	none
COc1ccccc1C(=O)N(C)c1nnc(-c2ccccc2)s1	none
O=C(Nc1cc(S(=O)(=O)N2CCOCC2)ccc1Cl)C1CCC1	CHRM1 antagonist 27
COc1ccc(-c2cc(C(=O)N3CCN(c4ccccc4O)CC3)c3ccccc3n2)cc1OC	CHRM1 antagonist 46
COc1ccc(N2CC(O)(c3ccc(F)cc3)[N+]3=C2CCCC3)cc1 (stereo not given)	CHRM1 antagonist 47.3
Cc1ccc2nc(Nc3ccccc3)c(/C=N/O)c(=O)n2c1	CHO-K1 Ca antag 26
COc1cccc(S(=O)(=O)N(C)C[C@@H]2OCc3cnnn3CCCC(=O)N([C@H](C)CO)C[C@@H]2C)c1	none
CCN1CCN(c2ccc(S(=O)(=O)N3CCOCC3)cc2NC(=O)c2ccccc2SC)CC1	CHRM1 agonist 24
CCOC(=O)C1=C[C@@H](CC)N(S(=O)(=O)c2ccc(C)cc2)[C@H]1c1ccccc1	none
CC1(c2ccc(OC(F)F)cc2)NC(=O)N(CC(=O)Nc2ccc3c(c2)OCO3)C1=O (stereo not given)	M1 ag parental 29, CHRM1 agonist 39
COc1ccccc1-n1c(=O)oc2ccc(Cl)cc2c1=O	M1 ag parental 19
CCc1nnc(NS(=O)(=O)c2ccc(Nc3ccc4nonc4c3[N+](=O)[O-])cc2)s1	CHO-K1 Ca antag 29
O=C(Nc1ccc(N2CCN(c3ncccc3C(F)(F)F)CC2)nc1)c1cccs1	CHRM1 antagonist 46
CC(=O)OCC(=O)C1(O)CCC2C3CC(F)C4=CC(=O)CCC4(C)C3C(O)CC21C (stereo not given)	none
COCCNc1nc(-c2ccc(OC)cc2C)c2sc(-c3ccccc3)cc2n1	none
Nc1ncnc2nc(SCc3ccc(Cl)cc3Cl)[nH]c12	none
COc1ccc(Br)cc1CN1CCCCCC1	none
CC1=C(NCCc2ccccc2)CCC1=O	none
CC(=O)c1ccc(NC(=S)NCCc2ccc(S(N)(=O)=O)cc2)cc1	none
COCCN(C(=O)COC(=O)C12CC3CC(CC(C3)C1)C2)c1c(N)n(Cc2ccccc2)c(=O)[nH]c1=O	none
Cc1c(C(=O)N2CCN(c3ccccc3)CC2)oc2c1C(=O)CC(C)(C)C2	CHRM1 antagonist 30
CCOc1ccc(NC(=O)NCCCn2c(C)nc3cc(C)c(C)cc32)cc1	CHRM1 antagonist 46
C[C@H](CO)N1C[C@H](C)[C@@H](CN(C)S(=O)(=O)c2ccccc2)Oc2ccc(NC(=O)Nc3ccc(C(F)(F)F)cc3)cc2C1=O	none
O=C(NCc1ccco1)c1ccccc1NS(=O)(=O)c1cccs1	M1 ag parental 19
O=S(=O)(c1cc(F)ccc1F)N1CCN(c2ccccn2)CC1	none
Cc1ccc(S(=O)(=O)N(C)C[C@@H]2OCc3cn(nn3)CCCC(=O)N([C@@H](C)CO)C[C@H]2C)cc1	M1 PAM 25.2
O=[N+]([O-])/C=C\c1ccc(N2CCCC2)c(F)c1	CHRM1 antagonist 51, M1 ag parental 27, CHRM1 agonist 24
COc1ccc(S(=O)(=O)N(C)C[C@H]2Oc3ccc(NS(=O)(=O)c4cccs4)cc3C(=O)N([C@H](C)CO)C[C@@H]2C)cc1	none
CC1(C)C(=O)Nc2ccccc2N1C(=O)COC(=O)/C=C/c1ccc(OC(F)F)cc1	none
CC(N)c1csc(Nc2ncccn2)n1 (stereo not given)	CHO-K1 Ca antag 25
CCc1nn(CC(=O)NCCCN(CC)Cc2ccccc2)c(=O)c2cc3sccc3n12	CHRM1 antagonist 43.6
COc1ccccc1COC(=O)C(NC(=O)c1ccc(C)cc1)C(C)C (stereo not given)	none
C/C(=N\NC(=O)c1ccc(CSc2cccc3cccnc23)cc1)C1CCCCC1	CHRM1 agonist 52
C[N+](C)(C)CCN(Cc1ccc(Cl)cc1)c1ccccn1	CHRM1 antagonist 25.7, CHRM1 agonist 18.6
Cc1cc(NC(=O)CCC(=O)N(Cc2ccco2)C2(C(=O)NC3CCCCC3)CCCC(C)C2)no1 (stereo not given)	none
c1ccc(Cc2noc(CN3CCN(C4CCc5ccccc5C4)CC3)n2)cc1 (stereo not given)	CHRM1 antagonist 88
CCOc1cc(OCC)cc(C(=O)N2CCC[C@@H]2C(=O)N2CCC[C@@H]2C(=O)NCc2ccccc2Cl)c1	M1 ag parental 17.1 (no result: CHRM1 antagonist, M1 PAM, CHRM1 agonist)
CC(=O)c1ccc(N2CCN(C(=O)c3nn(C)c4c3CS(=O)(=O)c3ccccc3-4)CC2)cc1	M1 ag parental 16
COc1ccc(CC(=O)Nc2cc(S(=O)(=O)Nc3ccc(OC)cc3)ccc2OC)cc1	none
Cc1ccc(NC(=O)c2cnccn2)cc1S(=O)(=O)N1CCCCCC1	none
COC(=O)CCC(=O)N1CCOCCOCCN(C(=O)CCC(=O)OC)CCOCCOCC1	none
